Reference: PubChem BioAssay (NCATS)
Records with an inconclusive call do not appear. Calls of active or inactive are those of the source. Calls follow the shape of the dose curve; as a rule, active = well fitted inhibition curve with a large enough effect; inconclusive = small, poorly fitted or top-dose-only effect; inactive = flat fitted curve, though single readings scatter.

Tested on: Zika virus NS2B-NS3 protease
Assay: Primary screen GU AMC qHTS for Zika virus inhibitors (AID 1347154); also: nearly all actives have a fitted effect of over 70% in size;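 as to activity change, negative = inhibition: 0% = no-inhibitor control and -100% = no-enzyme control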
Conditions: Zika NS2B-NS3 unlinked protease, AMC fluorogenic substrate; series mostly up to 54.1 µM; activity change, negative = inhibition: at the top concentration
Summary of the method: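 Unlinked Zika NS2B hydrophilic domain/NS3 protease domain noncovalent complex (25 nM final) in 10 mM Tris-HCl pH 8.0, 0.01% Tween 20, with AMC peptide substrate. Fluorescence (ex 340, em 450 nm) change over 15 min, room temperature; percent inhibition fitted to 4-parameter Hill equation.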
Potency is read from the fitted curve at half-maximal effect.

| SMILES | activity change, negative = inhibition | Potency |
| --- | --- | --- |
| CC(CC(C#N)(c1ccccc1)c1ccccc1)N(C)C (stereo not drawn) | 0.532% [at 104 µM] (inactive) |  |
| C=CCN1CC[C@]23CCCC[C@H]2[C@H]1Cc1ccc(O)cc13 | -0.941% (inactive) |  |
| CC1COC2(c3ccccc3Cl)c3cc(Cl)ccc3NC(=O)CN12 (stereo not drawn) | -12.1% (inactive) |  |
| c1cc2c(c(N3CCNCC3)c1)OCCO2 |  | inactive |
| CNC(C)Cc1ccccc1OC (stereo not drawn) | 4.3% (inactive) |  |
| O=C(CBr)Nc1ccc(Cl)cc1C(=O)c1ccccc1F | -6.53% (inactive) |  |
| O=C(CCCCl)c1ccc(F)cc1 | -7.59% (inactive) |  |
| OC(O)C(Cl)(Cl)Cl | -0.414% (inactive) |  |
| CCC1(c2ccccc2)CCC(=O)NC1=O (stereo not drawn) | -2.05% (inactive) |  |
| CCC(=O)O[C@H]1CC[C@H]2[C@@H]3CCC4=CC(=O)CC[C@]4(C)[C@H]3CC[C@]12C | -9.27% (inactive) |  |
| CC(C)=C[C@@H]1[C@@H](C(=O)OCc2coc(Cc3ccccc3)c2)C1(C)C | -14.1% (inactive) |  |
| Nc1ccccc1C(=O)OCC(O)CO (stereo not drawn) |  | 16.1 µM (active) |
| CNC(=O)NC(O)C(Cl)(Cl)Cl (stereo not drawn) | -0.312% (inactive) |  |
| COP(=O)(OC)OC=C(Cl)Cl | -6.9% (inactive) |  |
| CNC(=O)Oc1cccc2ccccc12 | -14.3% (inactive) |  |
| CCN(Cc1ccc(Cl)nc1)/C(=C/[N+](=O)[O-])NC | 1.34% (inactive) |  |
| NC(=O)OCCCc1ccccc1 | 4.58% (inactive) |  |
| Nc1ccc(Cl)cc1C(=O)c1ccccc1F | -1.29% (inactive) |  |
| CN1CCc2cc(Cl)c(O)cc2[C@H]2c3ccccc3CC[C@@H]21 |  | inactive |

| SMILES | activity change, negative = inhibition | Potency |
| --- | --- | --- |
| CC(C)C(Br)C(=O)NC(N)=O (stereo not drawn) | 3.59% (inactive) |  |
| CN1C(=O)CN=C(c2ccccc2)c2cc([N+](=O)[O-])ccc21 | 4.41% (inactive) |  |
| CC#C[C@]1(O)CC[C@H]2[C@@H]3C[C@H](C)C4=CC(=O)CC[C@]4(C)[C@H]3CC[C@@]21C | -8.72% (inactive) |  |
| CN(C)C(=S)SSC(=S)N(C)C | -2.04% (inactive) |  |
| C[C@]12C=CC(=O)C=C1CC[C@@H]1[C@@H]2CC[C@@]2(C)[C@H]1CC[C@]2(C)O | -2.86% (inactive) |  |
| NCc1cccnc1 | 5.09% (inactive) |  |
| COc1ccc(CN2CCNCC2)c(OC)c1OC | -1.89% (inactive) |  |
| COP(=O)(OC)C(O)C(Cl)(Cl)Cl (stereo not drawn) | -0.777% (inactive) |  |
| Nc1ccc(N)cc1 | -5.49% (inactive) |  |
| CC(=O)OC1(c2ccccc2)CCN(CCc2ccccc2)CC1 | -5.32% [at 104 µM] (inactive) |  |
| C[C@@H]1O[C@@H](O[C@@H]2C=C3CC[C@@H]4[C@H](CC[C@]5(C)[C@@H](c6ccc(=O)oc6)CC[C@]45O)[C@@]3(C)CC2)[C@H](O)[C@H](O)[C@H]1O | -0.178% (inactive) |  |
| CCOC(C(=O)OCCN(C)C)(c1ccccc1)c1ccccc1 | 12% (inactive) |  |
| C[C@@H]1C[C@@H]([C@H](O)CC2CC(=O)NC(=O)C2)C(=O)[C@@H](C)C1 |  | inactive |
| Oc1ccc2[nH]cc(CCCCN3CC=C(c4ccccc4)CC3)c2c1 |  | inactive |
| CC(C)[N+](C)(CCC(C(N)=O)(c1ccccc1)c1ccccc1)C(C)C | -7.41% (inactive) |  |
| CCc1ccc(C2CCNCC2)cc1 | -4.06% (inactive) |  |
| CCC(OC(C)=O)C(CC(C)NC)(c1ccccc1)c1ccccc1 (stereo not drawn) | 5.47% [at 104 µM] (inactive) |  |
| CCC1(CC)C(=O)NC(=O)NC1=O | -1.85% (inactive) |  |
| c1ccc2nc(N3CCNCC3)ccc2c1 | -15.1% (inactive) |  |
